Data taken from PubChem BioAssay AID624298 (National Center for Advancing Translational Sciences (NCATS), 2012).
Records with an inconclusive call do not appear. The source made the active and inactive calls. Calls follow the shape of the dose curve; as a rule, active = well fitted activation curve with a large enough effect; inconclusive = small, poorly fitted or top-dose-only effect; inactive = no such curve, though single readings can be large or run the other way.

Assay: Activators of T cell receptors: Hit Validation
Details: primary human leukocytes, cytokine release by HTRF, 48 h, TCR-stimulated with anti-CD3 beads; series mostly up to 46.1 µM
Outline: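 Readout is IL-2 secretion by HTRF, measured after 48 hr in which primary human leukocytes received compound together with a-CD3 beads as the only TCR stimulus.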
Potency is read from the fitted curve at half-maximal effect.

Potency, active:
S=c1[nH]c2ccccc2n2c(=S)[nH]nc12 11.2 µM, CC(=O)NS(=O)(=O)c1ccc(NC(=S)NC(=O)COc2ccccc2C)cc1 14.1 µM, CC[n+]1ccc(/C=C/c2ccc(N(C)C)cc2)c2ccccc21 4.45 µM

Potency, inactive:
Cc1cc(C)c(-c2csc(NC(=O)C3=NN(c4ccccc4)C(=O)CC3)n2)c(C)c1, Cc1onc(-c2c(F)cccc2Cl)c1C(=O)Nc1sc2c(c1C(N)=O)CCC2, Cc1ccc(NC(=O)CN(C)C(=O)COC(=O)c2nccnc2N)cc1, CN=c1nc(-c2ccccc2)n(-c2ccccc2)s1, CCC(=O)N1CCN(c2ccc(NC(=O)c3ccc([N+](=O)[O-])o3)cc2)CC1, Cc1noc(C)c1C(=O)OC(C)C(=O)N1CCc2ccccc21 (stereo not given), COc1cc(C(=O)OCCCN2CCCN(CCCOC(=O)c3cc(OC)c(OC)c(OC)c3)CC2)cc(OC)c1OC, CCCc1nc2ccccc2c(=O)n1CCc1ccccc1, Cc1ccc(C(=O)NCCc2nnc3ccc(SCC(=O)N4CCCCC4)nn23)cc1, Cc1ccc(C(=O)NNC(=O)COC(=O)COc2ccccc2C#N)cc1, O=C(Cn1ncc(Cl)c(Cl)c1=O)NCC1CCCCC1, CN1C(=O)c2ccccc2Sc2ccc(NC(=O)N3CCOCC3)cc21, Cc1ccc(NC(=O)C2CC(=O)N(Cc3ccco3)C2)cc1 (stereo not given), COc1ccc(CN(C)C(C)C(=O)N(C)CC(=O)Nc2ccc(C)cc2)cc1F (stereo not given), NC(=O)c1ccccc1, N#Cc1ccc(CN2CCN(C(=O)c3cc(Cl)c4c(c3)OCCO4)CC2)cc1, CCOC(=O)C1CCCN(C(=O)c2cccc(S(=O)(=O)N3CCCC3)c2)C1 (stereo not given), CC(C)CSc1nc2c(c(=O)[nH]c(=O)n2C)n1CC(O)COc1cccc2ccccc12 (stereo not given), CN(C)CCC[C@]1(c2ccc(F)cc2)OCc2cc(C#N)ccc21, COc1ccc(Cl)cc1NC(=O)CN1C(=O)NC(C)(Cc2ccc(OC)c(OC)c2)C1=O (stereo not given), O=C1N/C(=C/c2cccs2)C(=O)N1Cc1ccc(Br)cc1, Cc1cc(OCC(=O)OCC(=O)NCC2CCCO2)ccc1Cl (stereo not given), O=C(O)c1ccc(OS(=O)(=O)c2cccc(C(F)(F)F)c2)cc1, Cc1cc(Cl)ccc1OCC(=O)OCC(=O)Nc1cccnc1Cl, O=C1c2ccccc2C(=O)N1CCCC(=O)N1CCCc2ccccc21, CCOC(=O)c1sc(NC(=O)C2CC(=O)N(c3ccc4c(c3)OCCO4)C2)nc1C (stereo not given), CCOc1ccc(/C=N/NC(=O)c2ccc(O)cc2)cc1CN1CC2CC(C1)c1cccc(=O)n1C2 (stereo not given)
